These results are taken from PubChem BioAssay (EPA / NIEHS).

Common to all, as to details: mRNA level, 48 h; actives raise or lower the signal
Read-out in assay [1]: Bcl-2 (BAX) gene, BAX (gene 581)
The assay can be described thus: LTEA_HepaRG_BAX: Life Technologies and Expression Analysis (LTEA) Assay for Bcl-2 (BAX) gene using HepaRG (AID 2283470). The method, boiled down:
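Gene expression measured by Fluidigm qRT-PCR with three housekeeping genes for normalisation. HepaRG cells, plated 48 h beforehand, treated 48 h at up to 100 uM (8-point, half-log) in 0.5% DMSO. Bidirectional fitting versus DMSO.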

Read-out in assay [2]: adenosine kinase (ADK) gene, ADK (gene 132)
The assay can be described thus: LTEA_HepaRG_ADK: Life Technologies and Expression Analysis (LTEA) Assay for adenosine kinase (ADK) gene using HepaRG (AID 2283471). The method, boiled down: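 HepaRG (human liver), 48 h chemical exposure, 8-pt half-log series, top 100 uM, 0.5% DMSO vehicle. Readout: ADK mRNA by qRT-PCR vs housekeeping genes; bidirectional curve fit relative to DMSO baseline.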

Read-out in assay [3]: Alpha-fetoprotein (AFP) gene, AFP (gene 174)
The assay can be described thus: LTEA_HepaRG_AFP: Life Technologies and Expression Analysis (LTEA) Assay for Alpha-fetoprotein (AFP) gene using HepaRG (AID 2283472). Summed up: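 AFP transcript measured by TaqMan qRT-PCR with three housekeeping genes for normalization, after 48 h chemical treatment of HepaRG cells (top 100 uM, half-log steps, 0.5% DMSO). Gain or loss fitted against vehicle.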

Read-out in another assay: BCL2L11 (gene 10018)
The assay can be described thus: LTEA_HepaRG_BCL2L11: Life Technologies and Expression Analysis (LTEA) Assay for Bcl-2 (BCL2L11) gene using HepaRG (AID 2283473). The method, boiled down:
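Read-out is BCL2L11 transcript level by qRT-PCR, normalized to three housekeeping genes and fitted bidirectionally against 0.5% DMSO vehicle. HepaRG cells received chemicals for 48 h in serum-free induction medium, 100 uM down in half-log dilutions.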

Read-out in assay [4]: Apolipoprotein A-V (APOA5) gene, APOA5 (gene 116519)
The assay can be described thus: LTEA_HepaRG_APOA5: Life Technologies and Expression Analysis (LTEA) Assay for Apolipoprotein A-V (APOA5) gene using HepaRG (AID 2283474). The method, boiled down: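 Readout is APOA5 transcript level by qRT-PCR on Fluidigm dynamic arrays, normalized to three housekeeping genes. HepaRG cultures received chemicals for 48 h at up to 100 uM (half-log steps, 0.5% DMSO), with gain or loss scored relative to DMSO.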

Read-out in assay [5]: Apoptosis regulator Bcl-2 (Homo sapiens) (UniProt P10415)
The assay can be described thus: LTEA_HepaRG_BCL2: Life Technologies and Expression Analysis (LTEA) Assay for Bcl-2 gene using HepaRG (AID 2283475). Summed up: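 qRT-PCR of BCL2 transcript, normalized to three housekeeping genes (ACTB, GAPDH, POLR2A), after 48 h chemical exposure of HepaRG cells; concentrations top 100 uM with half-log dilutions, 0.5% DMSO vehicle, duplicates; changes up or down fitted relative to vehicle.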

Read-out in assay [6]: Bcl-2 (BID) gene, BID (gene 637)
The assay can be described thus: LTEA_HepaRG_BID: Life Technologies and Expression Analysis (LTEA) Assay for Bcl-2 (BID) gene using HepaRG (AID 2283476). Summed up:
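Duplicate 48 h treatments of HepaRG cells in serum-free induction medium spanned 100 uM downward in half-log steps, 0.5% DMSO. Transcript change quantified by qRT-PCR against three housekeeping genes, fitted up or down versus DMSO.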

Read-out in another assay: Caspase-3 (Homo sapiens) (UniProt P42574)
The assay can be described thus: LTEA_HepaRG_CASP3: Life Technologies and Expression Analysis (LTEA) Assay for cysteine-aspartic acid protease (CASP3) using HepaRG (AID 2283477). Summed up:
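Read-out is CASP3 mRNA level by TaqMan qRT-PCR in human HepaRG cells after 48 h chemical exposure. Eight half-log concentrations topping at 100 uM were tested in 0.5% DMSO; gain or loss was fitted relative to DMSO.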

Read-out in assay [7]: Cytochrome P450 (CYP24A1), CYP24A1 (gene 1591)
The assay can be described thus: LTEA_HepaRG_CYP24A1: Life Technologies and Expression Analysis (LTEA) Assay for Cytochrome P450 (CYP24A1) using HepaRG (AID 2283478). The method, boiled down:
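HepaRG, 48 h chemical exposure, 8-pt half-log CRC from 100 uM, 0.5% DMSO vehicle, duplicates. Endpoint: CYP24A1 mRNA by Fluidigm TaqMan qRT-PCR, normalized ACTB/GAPDH/POLR2A; gain/loss fit vs DMSO.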

Read-out in assay [8]: Cytochrome P450 (CYP1A2), CYP1A2 (gene 1544)
The assay can be described thus: LTEA_HepaRG_CYP1A2: Life Technologies and Expression Analysis (LTEA) Assay for Cytochrome P450 (CYP1A2) using HepaRG (AID 2283479). Summed up: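 CYP1A2 transcript induction or loss, quantified by Fluidigm qRT-PCR against three housekeeping genes, was fitted bidirectionally against 0.5% DMSO controls. Human HepaRG cells received eight half-log concentrations from 100 uM over 48 h.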

Read-out in assay [9]: cysteine-aspartic acid protease (CASP8), CASP8 (gene 841)
The assay can be described thus: LTEA_HepaRG_CASP8: Life Technologies and Expression Analysis (LTEA) Assay for cysteine-aspartic acid protease (CASP8) using HepaRG (AID 2283480). Summed up:
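Concentration-response in duplicate up to 100 uM (half-log steps, 0.5% DMSO) on differentiated HepaRG cultures for 48 h. Expression change of CASP8 mRNA is determined by TaqMan qRT-PCR with housekeeping-gene normalization.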

Read-out in assay [10]: Cytochrome P450 (CYP2B6), CYP2B6 (gene 1555)
The assay can be described thus: LTEA_HepaRG_CYP2B6: Life Technologies and Expression Analysis (LTEA) Assay for Cytochrome P450 (CYP2B6) using HepaRG (AID 2283481). The method, boiled down: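 HepaRG cells plated 48 h, switched to serum-free induction medium, then dosed 48 h (8 points, half-log from 100 uM, 0.5% DMSO). RNA isolated; CYP2B6 expression measured by qRT-PCR; gain or loss fitted relative to DMSO.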

Read-out in assay [11]: Cytochrome P450 2C19 (Homo sapiens) (UniProt P33261)
The assay can be described thus: LTEA_HepaRG_CYP2C19: Life Technologies and Expression Analysis (LTEA) Assay for CYP2C19 using HepaRG (AID 2283482). The method, boiled down:
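Transcript levels of CYP2C19 were quantified by qRT-PCR after HepaRG cells were treated for 48 hours with test chemicals up to 100 uM (eight half-log concentrations, 0.5% DMSO vehicle). Gain or loss of signal was fitted relative to DMSO.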

Read-out in another assay: CYP2C8 (gene 1558)
The assay can be described thus: LTEA_HepaRG_CYP2C8: Life Technologies and Expression Analysis (LTEA) Assay for CYP2C8 using HepaRG (AID 2283483). The method, boiled down:
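This is a transcriptional endpoint in HepaRG cultures: 48 h exposure, highest concentration 100 uM. CYP2C8 mRNA is quantified by TaqMan qRT-PCR.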

Read-out in a further assay: CYP2C9 (gene 1559)
The assay can be described thus: LTEA_HepaRG_CYP2C9: Life Technologies and Expression Analysis (LTEA) Assay for CYP2C9 using HepaRG (AID 2283484). Summed up:
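Eight-point concentration-response (highest 100 uM, half-log dilutions) in HepaRG cells for 48 h; CYP2C9 expression by qRT-PCR normalized to ACTB, GAPDH, POLR2A. Bidirectional fit, DMSO baseline.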

Read-out in a further assay: CYP2E1 (gene 1571)
The assay can be described thus: LTEA_HepaRG_CYP2E1: Life Technologies and Expression Analysis (LTEA) Assay for CYP2E1 using HepaRG (AID 2283485). Summed up:
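CYP2E1 transcript measured by Fluidigm qRT-PCR against three housekeeping genes in human HepaRG cells treated 48 h (top 100 uM, half-log steps, 0.5% DMSO vehicle). Gain or loss fitted relative to DMSO baseline.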

Read-out in the next assay: CYP4A11 (gene 1579)
The assay can be described thus: LTEA_HepaRG_CYP4A11: Life Technologies and Expression Analysis (LTEA) Assay for CYP4A11 using HepaRG (AID 2283486). The method, boiled down:
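HepaRG, 48 h chem exposure, 8 conc (100 uM top, half-log), 0.5% DMSO vehicle; qRT-PCR readout, housekeeping-gene normalized; bidirectional curve fit vs DMSO baseline.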

Read-out in assay [12]: DNA damage-inducible transcript 3 (DDIT3), DDIT3 (gene 1649)
The assay can be described thus: LTEA_HepaRG_DDIT3: Life Technologies and Expression Analysis (LTEA) Assay for DNA damage-inducible transcript 3 (DDIT3) using HepaRG (AID 2283488). The method, boiled down:
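DDIT3 transcript was quantified by qRT-PCR with ACTB/GAPDH/POLR2A normalization after 48 h chemical treatment of differentiated HepaRG cells in 0.5% DMSO. Dosing was eight-point, half-log, top 100 uM, duplicate wells. Curves fitted bidirectionally versus DMSO.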

Read-out in assay [13]: Pro-epidermal growth factor (Homo sapiens) (UniProt P01133)
The assay can be described thus: LTEA_HepaRG_EGF: Life Technologies and Expression Analysis (LTEA) Assay for Epidermal growth factor (EGF) using HepaRG (AID 2283489). Summed up:
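HepaRG, 48 h dosing, 100 uM top, half-log x8, 0.5% DMSO. Readout: TaqMan qRT-PCR (Fluidigm array), housekeeping-normalized. Gain or loss of signal fit vs DMSO.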

Structures are written as SMILES. Calls of active or inactive are those of the source. The calls were made as follows: active = hit-call score of the fitted dose curve at least 0.9, where 1 is the maximum; inactive = score below 0.9.

Chain of Caspase-3 (Homo sapiens) (P42574 whole entry, looked up): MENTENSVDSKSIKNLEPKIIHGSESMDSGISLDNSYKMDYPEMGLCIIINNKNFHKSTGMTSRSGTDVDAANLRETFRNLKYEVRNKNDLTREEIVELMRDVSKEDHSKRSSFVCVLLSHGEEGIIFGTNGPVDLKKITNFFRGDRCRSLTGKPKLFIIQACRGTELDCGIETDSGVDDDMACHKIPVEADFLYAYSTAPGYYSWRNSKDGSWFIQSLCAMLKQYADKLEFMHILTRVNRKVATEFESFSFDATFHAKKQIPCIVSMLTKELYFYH
Chain of Cytochrome P450 2C19 (Homo sapiens) (P33261 whole entry, looked up): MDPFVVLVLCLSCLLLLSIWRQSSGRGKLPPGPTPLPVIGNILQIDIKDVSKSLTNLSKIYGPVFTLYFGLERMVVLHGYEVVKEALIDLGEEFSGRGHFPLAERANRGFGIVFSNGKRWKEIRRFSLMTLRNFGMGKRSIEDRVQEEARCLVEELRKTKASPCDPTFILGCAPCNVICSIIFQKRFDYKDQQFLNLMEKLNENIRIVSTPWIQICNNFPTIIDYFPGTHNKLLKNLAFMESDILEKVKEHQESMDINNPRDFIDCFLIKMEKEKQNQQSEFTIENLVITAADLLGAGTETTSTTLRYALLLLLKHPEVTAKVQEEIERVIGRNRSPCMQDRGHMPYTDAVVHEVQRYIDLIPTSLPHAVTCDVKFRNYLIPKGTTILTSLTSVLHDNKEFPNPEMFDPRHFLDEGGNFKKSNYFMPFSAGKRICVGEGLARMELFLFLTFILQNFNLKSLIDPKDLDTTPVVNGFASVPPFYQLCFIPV
Chain of Apoptosis regulator Bcl-2 (Homo sapiens) (P10415 whole entry, looked up): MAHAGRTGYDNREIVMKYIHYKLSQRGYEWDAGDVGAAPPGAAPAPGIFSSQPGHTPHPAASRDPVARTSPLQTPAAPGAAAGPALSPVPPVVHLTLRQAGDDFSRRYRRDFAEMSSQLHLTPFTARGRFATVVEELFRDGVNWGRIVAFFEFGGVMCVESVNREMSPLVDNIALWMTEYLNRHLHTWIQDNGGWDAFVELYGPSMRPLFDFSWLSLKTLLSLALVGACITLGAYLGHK

For the molecule `CCCCCCCCOC(=O)c1cc(O)c(O)c(O)c1`, the molecule was called inactive (in assay [1]; in assay [2]; in assay [3]; with BCL2L11 (gene 10018); in assay [4]; in assay [5]). For the same molecule, the outcome (in assay [6]; in the assay with Caspase-3 (Homo sapiens); in assay [7]; in [9]; in [10]; in assay [11]) was inactive. Moreover, the outcome (with CYP2C8 (gene 1558); with CYP2C9 (gene 1559); in the assay with CYP2E1 (gene 1571); in the assay with CYP4A11 (gene 1579); in assay [12]; in [13]) was inactive. Further, the concentration at half-maximal activity (AC50) – broadly, the concentration at which the activity in the assay is half-maximal – in assay [8] is 39.5 µM (active).
On to `Cc1cc2c(cc1C(F)(F)F)N(C(=O)Nc1ccc(Oc3cccnc3C)nc1)CC2`, for which the result (in [1]; in assay [5]; with Caspase-3 (Homo sapiens); in assay [11]; with CYP2C8 (gene 1558); in assay [12]) was inactive. For the same molecule, the molecule was called inactive in [13]. Further, the AC50 in assay [2] is 82.4 µM (active); in assay [3] it was 19.9 µM (active); in the assay with BCL2L11 (gene 10018) it was 81.3 µM (active); in assay [4] it was 78 µM (active); in [6], 75 µM (active); in [8] it was 2.31 µM (active). Moreover, the AC50 in assay [9] is 73.6 µM (active); in assay [10], 12.2 µM (active); in the assay with CYP2C9 (gene 1559) it was 46 µM (active); with CYP4A11 (gene 1579), 52.6 µM (active).
Turning to `O=C(Nc1ccc(Cl)cc1)Nc1ccc(Cl)c(Cl)c1`, the AC50 was 29.2 µM (active) in [1]; 22.6 µM (active) in assay [2]; 11.9 µM (active) in [5]; 13.3 µM (active) with Caspase-3 (Homo sapiens); 11.8 µM (active) in assay [8]; 19.2 µM (active) in assay [10]. Also, the AC50 in [11] is 22.6 µM (active); with CYP2C8 (gene 1558), 87.1 µM (active); with CYP2C9 (gene 1559), 16.9 µM (active); with CYP2E1 (gene 1571), 15.8 µM (active); in the assay with CYP4A11 (gene 1579), 28.7 µM (active); in [12], 26.6 µM (active). Also, the AC50 in assay [13] is 50 µM (active). For the same molecule, the molecule was called inactive (in [3]; with BCL2L11 (gene 10018); in [6]; in assay [7]; in assay [9]).
Take `CCCCOC(=O)c1ccc(O)cc1`: the call (in assay [1]; in assay [2]; in assay [3]; with BCL2L11 (gene 10018); in [5]; in assay [6]) was inactive. Further, the molecule was called inactive (with Caspase-3 (Homo sapiens); in [7]; in assay [8]; in assay [9]; in [10]; in assay [11]). For the same molecule, the call (in the assay with CYP2C8 (gene 1558); in the assay with CYP2C9 (gene 1559); in the assay with CYP2E1 (gene 1571); with CYP4A11 (gene 1579); in assay [12]; in assay [13]) was inactive.
In the case of `CC(C)(C)c1csc(-c2cc3cc(OCc4ccccc4CC(=O)O)ccc3o2)n1`, the result in [1], in assay [5], in assay [7], in [8], in assay [9] and in assay [13] was inactive. For the same molecule, the AC50 in assay [2] was 73.1 µM (active); in assay [3] it was 23.9 µM (active); with BCL2L11 (gene 10018), 18.8 µM (active); in assay [6], 75.7 µM (active); with Caspase-3 (Homo sapiens), 77.7 µM (active); in [10], 23.3 µM (active). Further, the AC50 was 33.5 µM (active) in [11]; 25.5 µM (active) in the assay with CYP2C8 (gene 1558); 12.5 µM (active) in the assay with CYP2C9 (gene 1559); 16.8 µM (active) with CYP2E1 (gene 1571); 23.2 µM (active) with CYP4A11 (gene 1579); 22.7 µM (active) in assay [12].
As for `O=C=NCCCCCCN=C=O`, the result (in assay [1]; in assay [2]; in assay [3]; in the assay with BCL2L11 (gene 10018); in assay [4]; in [5]) was inactive. Further, the molecule was called inactive (in [6]; with Caspase-3 (Homo sapiens); in assay [7]; in assay [8]; in assay [9]; in assay [10]). For the same molecule, the molecule was called inactive (in assay [11]; with CYP2C8 (gene 1558); in the assay with CYP2C9 (gene 1559); with CYP2E1 (gene 1571); with CYP4A11 (gene 1579); in assay [12]). Moreover, the molecule was classed as inactive in [13].
